Source: PubChem
The list is a sample of the results.
aSyn 5UTR act – Activators via SNCA 5'UTR binding, MLPCN; activity score, % (tested at 7.5 µM), hits read low; hit rate 7.1% among 300,000; alpha-synuclein 5'UTR reporter, activators screen; in the data active = activity score below about -60%
An asterisk follows results filed as active.

SMILES	aSyn 5UTR act
CCc1nnc(NC(=O)c2ccc(NC(=O)C(C)C)cc2)s1	-101*
CCc1ccc(-c2nc(CSCC(=O)N3CCN(c4ccccn4)CC3)c(C)o2)cc1	82
COC(=O)c1sc(NC(=O)COc2ccccc2)nc1C	-142*
O=C(Nc1nc2c(F)c(F)c(F)cc2s1)c1ccco1	-179*
Cc1cc(NC(=O)CSc2cn(CCNC(=O)c3ccc(Cl)cc3)c3ccccc23)no1	-90*
Cc1ccc(/C=C/C(=O)Nc2cccc3cccnc23)o1	-132*
CCCNS(=O)(=O)c1cccc(C(=O)OCc2cc(=O)oc3cc(OC)ccc23)c1	-97*
COc1cc(OC)cc(-c2cc3nc(C)c(CCC(=O)NCc4ccccc4)c(C)n3n2)c1	75
C/C(=N\NC(=O)c1cccc(Br)c1)c1ccccn1	108
CCOc1ccc(-c2nnc(N(CC)C(=O)C3CCC3)s2)cc1	-102*
O=C(Cc1cccc2ccccc12)Nc1ccc(-c2cc3ccccc3oc2=O)cc1	65
O=C(c1cc(-c2ccco2)on1)N1CCCc2ccccc21	-69*
Cc1c(NC(=O)c2ccccc2N)cccc1C(=O)O	-155*
Nc1nc(-c2ccc3c(c2)OCCO3)cs1	-86*
c1ccc(Cn2c(-c3cncs3)nc3ccccc32)cc1	-92*
COc1ccc(NC(=O)C2C(=O)N(CCO)C3(C)CC2c2ccccc2O3)cc1 (centres undefined)	-103*
COc1ccccc1/C=N/Nc1nccnc1Cl	-98*
Nc1nc(SCc2ccccc2)ns1	-89*
COCC(C)NC(=O)c1noc2c1CCc1cc(OC)ccc1-2 (centres undefined)	-133*
O=C(Nc1cccnc1)C1CCN(S(=O)(=O)c2cccs2)CC1	-108*
Cc1ccc(NC(=O)/C(C#N)=C(\N)C(Cl)(Cl)Cl)nc1	-68*
CCC(Oc1ccccc1)C(=O)N1CCC(C(N)=O)CC1 (centres undefined)	-71*
O=c1nc2c(-c3cccc(Br)c3)n[nH]n2c2ccccc12	-176*
Cc1occc1C(=O)NN=C1C2CC3CC(C2)CC1C3	-141*
Cc1ccc(CSc2ccc(-c3cccs3)nn2)cc1	-99*
SMILES	aSyn 5UTR act
CN(C)c1ccc(NC(=O)Nc2csc3ccccc23)cc1	-141*
Cc1ccccc1NC(=O)N1CCc2ccccc2C1	-80*
CS/C(N)=N/N=C/c1cc(C)ccc1O	-94*
COc1ccc(NC(=O)c2cc3cccc(OC)c3oc2=Nc2ccc(C(=O)O)cc2)cc1OC	-116*
Cc1ccc2[nH]c(=O)c(-c3nc4ccccn4c3NCc3ccco3)cc2c1	-100*
Brc1cccc2sc(N3CCCC3)nc12	-75*
Cc1ccc(NC(=O)Cc2ccc(F)cc2)cc1	-81*
Cc1ccc(/C(N)=N/OC(=O)CSc2ccccc2)cc1	-185*
Cc1cc(NC(=O)C2CC2)ncc1NC(=O)c1ccccn1	-93*
Cc1cccn2cc(COc3cccc([N+](=O)[O-])c3)nc12	-65*
COc1ccc(/C=N/NC(=O)c2cccnc2)cc1COc1ccc(NC(C)=O)cc1	-84*
COc1ccc(Nc2cc(C)c3c(O)cccc3n2)cc1	-140*
CCc1ccc2c(c1)C1(C(=O)N2)N2CCCC2C(C(=O)c2ccc3ccccc3c2)C12C(=O)Nc1ccccc12 (centres undefined)	-127*
Cc1ccc(C2CC(c3ccccc3)=NN2C(=S)Nc2ccccc2)o1 (centres undefined)	-65*
Cc1c(C(=O)OCC(=O)N2C(C)CCCC2C)oc2ccccc12 (centres undefined)	-118*
CC(C)CC(=O)Nc1ccc2ccccc2c1	-99*
CCC(CC)c1nnc(NC(=O)C2COc3ccccc3O2)s1 (centres undefined)	-72*
Cc1ccc(NC(=O)Nc2ccc3c(c2)C(=O)OC3)cc1Cl	-83*
O=C(CCc1nnc(-c2ccc(-c3ccccc3)cc2)o1)NCCc1ccccn1	90
COc1ccc2c(c1OC)C(=O)N1C(C(=O)O)Cc3c([nH]c4ccccc34)C21 (centres undefined)	-66*
O=C(CSc1cn(Cc2ccccc2)c2ccccc12)Nc1nccs1	-168*
CCOC(=O)c1c(NC2OC(=O)c3c2ccc(OC)c3OC)sc(C(=O)OC(C)(C)C)c1C (centres undefined)	-80*
Cc1cccc2c(N=Nc3ccccc3)c(O)[nH]c12	-112*
CC1Cc2ccccc2N1C(=O)Cc1cccs1 (centres undefined)	38
COc1nc(C)ccc1-c1noc(-c2ccncc2)n1	-125*
SMILES	aSyn 5UTR act
CCC(=O)Nc1ccc(NC(=O)c2cc3ccccc3o2)c(OC)c1	-134*
CCCCCCOC(=O)c1ccc(OC(=O)c2cccnc2)cc1	-101*
COc1ccc(C2=NN(S(C)(=O)=O)C(c3cccs3)C2)cc1OC (centres undefined)	-115*
Cc1ccc(C(=O)OCC(=O)c2c[nH]c3ccccc23)cc1NC(=O)c1ccco1	-70*
N/C(=N\OC(=O)c1cccc([N+](=O)[O-])c1)c1cccnc1	-189*
COc1cc(OC)cc(C(=O)Nc2ccc3nc4n(c(=O)c3c2)CCCC4)c1	-120*
N/C(=N\OC(=O)c1csnn1)c1ccc(C(F)(F)F)cc1	-67*
Cc1c(Cl)cccc1N=c1c([N+](=O)[O-])nn(-c2ccccc2)n1O	-141*
CCOC(=O)COc1cccc2c(=O)n(CC(=O)NCc3ccccc3)ccc12	57
CCOc1ccc(C(=O)Cc2cc(OC)c(OC)cc2[N+](=O)[O-])cc1	-80*
O=C(N/N=C/c1ccc(Br)s1)c1ccccn1	-96*
Nc1c(C(=O)c2ccco2)oc2ccccc12	-113*
CCn1cc(C(=O)O)c(=O)c2cnc(N3CCN(C(=S)Nc4ccccc4Cl)CC3)nc21	-112*
COc1cccc(C(=O)Nc2ccc(F)c(F)c2F)c1	-170*
Fc1ccccc1NC(=S)N1CCC(c2ccccc2)C1 (centres undefined)	-111*
COc1ccc(CC(=O)N2CCc3ccccc32)cc1	-74*
O=C(NC1CCCc2ccccc21)c1n[nH]c(=O)c2ccccc12 (centres undefined)	88
COc1ccc(CC(=O)Nc2ccccc2C(=O)NCCc2ccccc2)cc1	-101*
O=C(O)c1cccc(COc2ccccc2Cl)c1	103
O=C(CN1CCN(Cc2ccccc2)CC1)N/N=C\C=C/c1ccco1	-71*
c1ccc(Nc2nc(-c3ccccc3)ns2)cc1	-144*
O=C(Cn1nnc(-c2ccc(OCc3ccccc3F)cc2)n1)N1CCOCC1	-70*
O=c1oc(-c2cccs2)nc2sc3c(c12)CCCCC3	-90*
O=C(NCCSc1ccccc1)c1ccccc1Cl	-82*
Cc1ccc(NC(=O)NCC(c2ccccc2)N(C)C)cc1 (centres undefined)	-107*
SMILES	aSyn 5UTR act
Fc1ccccc1-c1nc(-c2ccc(Br)o2)no1	-74*
CCOC(=O)c1ccc(NC(=O)c2cc3ccccc3o2)cc1	-152*
Cc1cc(C(=O)N/N=C/c2cc(Br)cc(Br)c2OC(=O)c2cccc(F)c2)n[nH]1	70
COc1ccc(-c2cc3nc(C)n(N)c(=O)c3s2)cc1	115
O=[N+]([O-])c1ccc(/C=N/N2CCCCC2)cc1	-128*
Cc1cc(Nc2ccccc2)n2nc(C)c(-c3ccccc3)c2n1	-64*
O=C1N(Cc2ccc(F)cc2)CCN1c1ccc(F)cc1	-81*
CCOc1ccc2nc(NC(=O)CSC3=NCCS3)sc2c1	-77*
O=C(Nc1ccccc1)OCCOc1ccccc1	-143*
COc1ccc(OCCn2cnc3ccccc32)cc1	-70*
C/C(CC(C)C)=N\NS(=O)(=O)c1ccc(C)c([N+](=O)[O-])c1	51
CCc1ccc2c(c1)/C(=C/C(=O)c1cccs1)C(=O)N2	-65*
